PubChem BioAssay (NCI)
This is part of a sample that, as a whole, favours compounds with a hit. Of some 79,000 tested, about 15% had one in any assay. The source made the active and inactive calls. Cut-off read from the data, not from the text of the source: active = growth inhibition above about 70%; inactive = the rest.

Experiments:
[1] = NCI Yeast Anticancer Drug Screen. Data for the rad52 strain (AID 147);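 note: 0% = growth of vehicle-treated control cultures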; conditions: S. cerevisiae rad52 mutant growth inhibition, hits give high values
Outline: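 Genetically altered yeast (DNA damage repair defect) treated with compound; inhibition calculated relative to vehicle.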

[2] = NCI Yeast Anticancer Drug Screen. Data for the wt1 strain (AID 149);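 note: 0% = growth of vehicle-treated wt1 cultures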; conditions: S. cerevisiae wt1 strain (SPY 50644) growth inhibition, hits give high values
Outline: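 Using yeast strain wt1, compound-induced growth inhibition was determined against vehicle-treated cultures.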

[3] = NCI Yeast Anticancer Drug Screen. Data for the rad50EPP+ strain (AID 151);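 note: 0% = growth of vehicle-treated control cultures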; conditions: S. cerevisiae rad50 mutant strain, hits give high values
Outline: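 Strain rad50EPP+; compound exposure; % growth inhibition vs vehicle.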

[4] = NCI Yeast Anticancer Drug Screen. Data for the mgt1 strain (AID 153); conditions: S. cerevisiae mgt1 mutant growth inhibition, hits give high values
Outline: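 Read-out: yeast growth inhibition vs vehicle control. Strain mgt1, drawn from a panel altered in DNA damage repair or cell cycle control.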

[5] = NCI Yeast Anticancer Drug Screen. Data for the rad50 strain (AID 155);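 note: 0% = growth of vehicle-only cultures of the same strain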; conditions: S. cerevisiae rad50 strain growth inhibition, hits give high values
Outline: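 Relative growth inhibition (compound vs vehicle) was measured in yeast with a defined repair-gene alteration.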

[6] = NCI Yeast Anticancer Drug Screen. Data for the mec2-1 strain (AID 157); conditions: S. cerevisiae mec2-1 strain, hits give high values
Outline: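 Cells of the genetically defined mec2-1 yeast strain are incubated with test compound. Inhibition of growth is calculated against vehicle-treated controls.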

[7] = NCI Yeast Anticancer Drug Screen. Data for the rad14 strain (AID 159);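 note: 0% = growth of vehicle-treated control cultures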; conditions: S. cerevisiae rad14 strain growth inhibition, hits give high values
Outline: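 Screen for anticancer potential: a yeast strain altered in DNA damage repair is grown with compound, and reduced growth is quantified against vehicle controls.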

[8] = NCI Yeast Anticancer Drug Screen. Data for the sgs1 mgt1 strain (AID 161);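 note: 0% = growth of cultures given vehicle only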; conditions: S. cerevisiae sgs1 mgt1 strain, hits give high values
Outline: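 Inhibition of yeast growth, normalised to vehicle-treated controls, is reported for a strain bearing genetic alterations in DNA damage repair.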

[9] = NCI Yeast Anticancer Drug Screen. Data for the CLN2oe strain (AID 163);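 note: 0% = growth of vehicle-only control cultures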; conditions: S. cerevisiae CLN2oe strain, hits give high values
Outline: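 Strain altered in cell-cycle control, incubated with compound; growth compared to solvent-treated controls.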

[10] = NCI Yeast Anticancer Drug Screen. Data for the cln2 rad14 strain (AID 165);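 note: 0% = growth equal to vehicle treated cultures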; conditions: S. cerevisiae cln2 rad14 strain, hits give high values
Outline: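 The screen exposed genetically defined yeast (cln2 rad14) to test compounds and scored growth inhibition relative to vehicle-treated controls.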

[11] = NCI Yeast Anticancer Drug Screen. Data for the bub3 strain (AID 167); conditions: S. cerevisiae bub3 mutant strain, hits give high values
Outline: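 Screening used yeast with an engineered genetic alteration affecting cell cycle control. Compound-exposed cultures were compared with vehicle cultures, and reduced growth was taken as inhibition.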

[12] = NCI Yeast Anticancer Drug Screen. Data for the wt2 strain (AID 169);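 note: 0% = growth of vehicle-treated yeast cultures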; conditions: S. cerevisiae wt2 strain growth inhibition, hits give high values
Outline: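 Steps: yeast strain treated with compound; growth recorded; inhibition calculated relative to cultures given vehicle alone.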

[13] = NCI Yeast Anticancer Drug Screen. Data for the mlh1 strain (AID 171);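 note: 0% = growth of vehicle-treated control cultures of the same strain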; conditions: S. cerevisiae mlh1 strain growth inhibition, hits give high values
Outline: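 Yeast screen: mutant strain plus compound, growth scored against vehicle control wells.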

[14] = NCI Yeast Anticancer Drug Screen. Data for the sgs1 strain (AID 173);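 note: 0% = growth of vehicle-only control cultures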; conditions: S. cerevisiae sgs1 mutant, hits give high values
Outline: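 Inhibition of yeast growth served as the measure. The mutant strain was treated with each compound, and growth was normalised to cultures receiving vehicle alone.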

[15] = NCI Yeast Anticancer Drug Screen. Data for the mlh1 rad18 strain (AID 175); conditions: S. cerevisiae mlh1 rad18 strain growth inhibition, hits give high values
Outline: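 Compound-treated yeast growth, normalised to vehicle controls. Strain bears defined DNA repair mutations.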

[16] = NCI Yeast Anticancer Drug Screen. Data for the rad18 strain (AID 177); conditions: S. cerevisiae rad18 mutant growth inhibition, hits give high values
Outline: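 Inhibition values reflect reduced yeast growth compared with vehicle-treated controls, using a strain engineered with a DNA damage repair defect.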

[17] = at 5.0 µM (retest, dose inferred, filed as 0.5)
[18] = at 50.0 µM (retest, dose inferred, filed as 5.0)

Measured: growth inhibition

Cc1cc(C(C)(C)C)c(OCCCN2CCOCC2)c(C(C)(C)C)c1
active: [1]; at 100.0 µM 96% | [4]; at 100.0 µM 99% | [5]; at 50.0 µM 75.5% | [5]; at 100.0 µM 94% | [6]; at 100.0 µM 98% | [7]; at 100.0 µM 99% | [8]; at 50.0 µM 82.2% | [9]; at 100.0 µM 97% | [11]; at 50.0 µM 75.5% | [11]; at 100.0 µM 94% | [12]; at 100.0 µM 98% | [13]; at 100.0 µM 97% | [14]; at 100.0 µM 98% | [15]; at 50.0 µM 83.8%
inactive: [1]; at 1.2 µM -5% | [1]; at 3.7 µM -9% | [1]; at 11.0 µM -14% | [1]; at 33.0 µM -3% | [2]; at 1.2 µM -1% | [2]; at 3.7 µM 0% | [2]; at 11.0 µM -3% | [2]; at 33.0 µM -7% | [2]; at 100.0 µM 62% | [3]; at 1.2 µM 0% | [3]; at 3.7 µM 3% | [3]; at 11.0 µM 3% | [3]; at 33.0 µM 19% | [3]; at 100.0 µM 47% | [4]; at 1.2 µM 0% | [4]; at 3.7 µM -4% | [4]; at 11.0 µM -9% | [4]; at 33.0 µM 4% | [5]; at 1.2 µM -1% | [5]; at 3.7 µM -6% | [5]; [17] 5% | [5]; at 11.0 µM 5% | [5]; at 33.0 µM 8% | [5]; [18] 50% | [6]; at 1.2 µM -1% | [6]; at 3.7 µM -5% | [6]; [17] -2% | [6]; at 11.0 µM -8% | [6]; at 33.0 µM -4% | [6]; [18] 12% | [6]; at 50.0 µM 59.5% | [7]; at 1.2 µM -2% | [7]; at 3.7 µM -1% | [7]; at 11.0 µM -5% | [7]; at 33.0 µM 15% | [8]; [17] 2% | [8]; [18] -10% | [9]; at 1.2 µM -5% | [9]; at 3.7 µM -4% | [9]; at 11.0 µM -15% | [9]; at 33.0 µM -17% | [10]; [17] -21% | [10]; [18] -81% | [10]; at 50.0 µM 24.3% | [11]; at 1.2 µM -5% | [11]; at 3.7 µM -1% | [11]; [17] -15% | [11]; at 11.0 µM -32% | [11]; at 33.0 µM 6% | [11]; [18] -10% | [12]; at 1.2 µM -2% | [12]; at 3.7 µM -3% | [12]; at 11.0 µM -8% | [12]; at 33.0 µM 9% | [13]; at 1.2 µM 3% | [13]; at 3.7 µM 2% | [13]; at 11.0 µM -3% | [13]; at 33.0 µM -16% | [14]; at 1.2 µM 0% | [14]; at 3.7 µM 0% | [14]; at 11.0 µM 0% | [14]; at 33.0 µM 25% | [15]; [17] -7% | [15]; [18] 48%

CN(C)C=NC1CCC(C(C)(C)C)CC1 (stereo unspecified)
active: [1]; at 33.0 µM 74% | [1]; at 100.0 µM 99% | [2]; at 100.0 µM 97% | [3]; at 100.0 µM 73% | [4]; at 33.0 µM 97% | [4]; at 100.0 µM 99% | [5]; at 33.0 µM 97% | [5]; [18] 97% | [5]; at 50.0 µM 98.8% | [5]; at 100.0 µM 99% | [6]; at 33.0 µM 73% | [6]; [18] 99% | [6]; at 50.0 µM 95.8% | [6]; at 100.0 µM 99% | [7]; at 11.0 µM 75% | [7]; at 33.0 µM 98% | [7]; at 100.0 µM 99% | [8]; [18] 98% | [8]; at 50.0 µM 97.7% | [9]; at 33.0 µM 95% | [9]; at 100.0 µM 99% | [10]; [18] 98% | [10]; at 50.0 µM 98.4% | [11]; at 33.0 µM 94% | [11]; [18] 98% | [11]; at 50.0 µM 97.5% | [11]; at 100.0 µM 99% | [12]; at 33.0 µM 88% | [12]; at 100.0 µM 99% | [13]; at 33.0 µM 94% | [13]; at 100.0 µM 99% | [14]; at 33.0 µM 95% | [14]; at 100.0 µM 99% | [15]; [18] 98% | [15]; at 50.0 µM 98.2% | [16]; at 33.0 µM 93% | [16]; at 100.0 µM 99%
inactive: [1]; at 1.2 µM -5% | [1]; at 3.7 µM 7% | [1]; at 11.0 µM 34% | [2]; at 1.2 µM -4% | [2]; at 3.7 µM -5% | [2]; at 11.0 µM -1% | [2]; at 33.0 µM 51% | [3]; at 1.2 µM -2% | [3]; at 3.7 µM 5% | [3]; at 11.0 µM 10% | [3]; at 33.0 µM 30% | [4]; at 1.2 µM -1% | [4]; at 3.7 µM -1% | [4]; at 11.0 µM 45% | [5]; at 1.2 µM -3% | [5]; at 3.7 µM -1% | [5]; [17] 28% | [5]; at 11.0 µM 59% | [6]; at 1.2 µM 2% | [6]; at 3.7 µM 0% | [6]; [17] -24% | [6]; at 11.0 µM 10% | [7]; at 1.2 µM -1% | [7]; at 3.7 µM 11% | [8]; [17] 14% | [9]; at 1.2 µM 1% | [9]; at 3.7 µM 9% | [9]; at 11.0 µM 44% | [10]; [17] 17% | [11]; at 1.2 µM -8% | [11]; at 3.7 µM -2% | [11]; [17] 62% | [11]; at 11.0 µM 55% | [12]; at 1.2 µM 0% | [12]; at 3.7 µM 4% | [12]; at 11.0 µM 34% | [13]; at 1.2 µM 8% | [13]; at 3.7 µM 1% | [13]; at 11.0 µM 47% | [14]; at 1.2 µM 1% | [14]; at 3.7 µM 2% | [14]; at 11.0 µM 55% | [15]; [17] -32% | [16]; at 1.2 µM -3% | [16]; at 3.7 µM 8% | [16]; at 11.0 µM 54%
